# According to PubChem BioAssay:
# For part of these data: Entries with a potency or affinity are not part of this list. Activity calls are given as the source filed them. Unless noted, the rule behind the calls is not given here.
# Experiments:
# [1] = antimalarial activity against Dd2 strain (AID 2302;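 active = growth inhibition above 50% at the single 2 µM test dose, taken to imply half-maximal potency below 2 µM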;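 note: 0% = DMSO untreated growth and 100% = chloroquine plus artemisinin killed control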); conditions: P. falciparum Dd2 in RBCs, LDH growth readout, 72 h; at 2 µM; active compounds read high
# [2] = HepG2 cytotoxicity, primary screen, cytotoxicity control for P. falciparum antimalarial project, cell-based, ATP luminescence (AID 2303;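 active = inhibition above 50%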;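 note: 0% = DMSO wells and 100% = digitonin-killed cells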); conditions: HepG2 viability, 24-48 h, at 10 µM, active compounds read high
# [3] = target: L-lactate dehydrogenase (Plasmodium falciparum (isolate CDC / Honduras)) (UniProt Q27743); assay: PfLDH activity inhibition – cell lysate, 3D7 strain, counter-screen for P. falciparum growth inhibition project (AID 2304);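 note: 0% = vehicle and 100% = reference inhibitor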; conditions: P. falciparum 3D7 crude extract, LDH APAD/NBT absorbance; at 2 µM; active compounds read high
# L-lactate dehydrogenase (Plasmodium falciparum (isolate CDC / Honduras)), sequence (Q27743 whole entry, looked up): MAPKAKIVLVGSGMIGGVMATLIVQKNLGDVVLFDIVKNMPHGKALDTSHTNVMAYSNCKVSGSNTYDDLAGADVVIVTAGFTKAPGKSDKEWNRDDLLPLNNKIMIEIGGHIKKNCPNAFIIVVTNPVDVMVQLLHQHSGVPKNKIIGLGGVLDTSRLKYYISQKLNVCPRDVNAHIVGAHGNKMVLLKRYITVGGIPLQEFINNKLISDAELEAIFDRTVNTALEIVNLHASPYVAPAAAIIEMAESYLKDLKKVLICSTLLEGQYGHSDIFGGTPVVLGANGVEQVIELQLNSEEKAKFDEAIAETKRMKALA
# [4] = inhibition of 3D7 malaria parasite growth – strain 3D7 (AID 2306);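 note: 0% = DMSO wells and 100% = chloroquine plus artemisinin control wells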; conditions: P. falciparum 3D7 erythrocytic growth, LDH absorbance, 72 h; at 2 µM; active compounds read high
# [5] = target: Calcium-dependent protein kinase 1 (Plasmodium falciparum (isolate 3D7)) (UniProt P62344); assay: PfCDPK1 kinase inhibitors, biochemical, TCAMS library (AID 1159585; cut-off not given, nearly all actives have IC50 up to about 0.98 µM;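 note: inhibitors leave more ATP so luminescence rises with inhibition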); conditions: recombinant PfCDPK1, Kinase-Glo ATP depletion luminescence
# Calcium-dependent protein kinase 1 (Plasmodium falciparum (isolate 3D7)), sequence (P62344 whole entry, looked up): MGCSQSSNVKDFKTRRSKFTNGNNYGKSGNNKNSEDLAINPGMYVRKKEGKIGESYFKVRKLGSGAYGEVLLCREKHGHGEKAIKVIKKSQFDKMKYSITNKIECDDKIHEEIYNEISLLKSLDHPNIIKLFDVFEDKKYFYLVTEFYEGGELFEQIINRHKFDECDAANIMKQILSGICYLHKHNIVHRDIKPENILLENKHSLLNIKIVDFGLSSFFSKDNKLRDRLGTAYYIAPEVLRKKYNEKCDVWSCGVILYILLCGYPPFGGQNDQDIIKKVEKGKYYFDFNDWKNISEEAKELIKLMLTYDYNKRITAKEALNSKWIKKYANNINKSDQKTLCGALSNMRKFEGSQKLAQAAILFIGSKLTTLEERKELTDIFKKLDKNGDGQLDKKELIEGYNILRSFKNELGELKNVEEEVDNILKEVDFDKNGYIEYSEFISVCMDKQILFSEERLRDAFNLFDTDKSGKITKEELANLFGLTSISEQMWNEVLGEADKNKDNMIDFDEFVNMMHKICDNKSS
# [6] = target: Plasmodium falciparum protein kinase 6 (PK6, PF3D7_1337100) (UniProt Q8IDW1); assay: PfPK6 kinase inhibitors, biochemical, TCAMS library (AID 1159586); conditions: recombinant PfPK6, Kinase-Glo ATP depletion luminescence
# Plasmodium falciparum protein kinase 6 (PK6, PF3D7_1337100), sequence (Q8IDW1 1-305): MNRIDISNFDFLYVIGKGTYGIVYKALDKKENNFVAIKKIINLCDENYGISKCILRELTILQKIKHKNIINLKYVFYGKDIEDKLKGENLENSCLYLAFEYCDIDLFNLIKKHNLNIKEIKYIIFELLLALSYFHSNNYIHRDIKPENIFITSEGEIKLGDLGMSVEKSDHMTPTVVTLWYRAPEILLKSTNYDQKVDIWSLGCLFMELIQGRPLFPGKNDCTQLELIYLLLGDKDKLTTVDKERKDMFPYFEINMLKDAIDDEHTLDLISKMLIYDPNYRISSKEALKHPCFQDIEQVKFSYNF
# [7] = target: Protein kinase 7 (PK7), Plasmodium falciparum 3D7 (PF3D7_0213400) (UniProt Q7YTF7); assay: inhibition of Plasmodium PK7 catalytic activity – biochemical, TCAMS antimalarial set, Kinase-Glo luminescence (AID 1159587); conditions: recombinant PfPK7, Kinase-Glo ATP depletion luminescence
# Protein kinase 7 (PK7), Plasmodium falciparum 3D7 (PF3D7_0213400), sequence (Q7YTF7 1-343): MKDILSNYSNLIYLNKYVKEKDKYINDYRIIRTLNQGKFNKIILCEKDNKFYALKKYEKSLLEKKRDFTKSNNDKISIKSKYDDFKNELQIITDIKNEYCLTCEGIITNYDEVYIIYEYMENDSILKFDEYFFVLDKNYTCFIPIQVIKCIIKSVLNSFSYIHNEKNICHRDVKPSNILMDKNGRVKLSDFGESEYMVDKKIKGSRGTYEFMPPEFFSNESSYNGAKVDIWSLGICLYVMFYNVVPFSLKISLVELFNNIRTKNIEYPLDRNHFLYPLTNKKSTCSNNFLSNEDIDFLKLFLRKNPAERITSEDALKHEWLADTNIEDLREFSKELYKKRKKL
# [8] = target: Calcium-dependent protein kinase 4 (Plasmodium falciparum (isolate 3D7)) (UniProt Q8IBS5); assay: PfCDPK4 kinase inhibitors, biochemical, TCAMS library (AID 1159588; cut-off not given, nearly all actives have IC50 up to about 0.91 µM); conditions: recombinant PfCDPK4, Kinase-Glo ATP depletion luminescence
# Calcium-dependent protein kinase 4 (Plasmodium falciparum (isolate 3D7)), sequence (Q8IBS5 whole entry, looked up): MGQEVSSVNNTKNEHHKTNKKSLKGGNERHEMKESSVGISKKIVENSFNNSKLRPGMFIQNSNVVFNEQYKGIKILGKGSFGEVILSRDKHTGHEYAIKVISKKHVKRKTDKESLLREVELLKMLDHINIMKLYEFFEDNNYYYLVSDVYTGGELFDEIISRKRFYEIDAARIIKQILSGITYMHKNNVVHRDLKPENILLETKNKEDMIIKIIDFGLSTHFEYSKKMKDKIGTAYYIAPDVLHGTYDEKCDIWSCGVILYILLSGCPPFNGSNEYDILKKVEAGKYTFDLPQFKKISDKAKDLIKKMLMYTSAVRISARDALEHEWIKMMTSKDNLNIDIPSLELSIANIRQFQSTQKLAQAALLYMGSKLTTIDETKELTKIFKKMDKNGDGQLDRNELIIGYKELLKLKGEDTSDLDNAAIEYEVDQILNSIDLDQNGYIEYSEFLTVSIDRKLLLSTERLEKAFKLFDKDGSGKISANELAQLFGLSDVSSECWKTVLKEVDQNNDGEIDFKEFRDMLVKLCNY
Compound,growth inhibition [1],inhibition [2],inhibition [3],growth inhibition [4],outcome [5],outcome [6],outcome [7],outcome [8]
Cc1nc(-c2cccc(C(=O)NC3CCC(CCN4CCc5ccc(-c6cccnc6)cc5CC4)CC3)c2)no1 (stereo not drawn),4% (inactive),17% (inactive),-1% (inactive),98% (active),inactive,inactive,inactive,inactive
CCN(CC)CCN(Cc1ccc(-c2ccc(C(F)(F)F)cc2)cc1)C(=O)Cn1cc(Cc2cnn(C)c2)c(=O)nc1/C=C/c1ccc(F)cc1,91% (active),6% (inactive),3% (inactive),96% (active),inactive,inactive,inactive,inactive
CCCNC(=O)C1Cc2cc(OC)c(OC)cc2C2(N1)C(=O)N(Cc1cccc(OC)c1)c1ccccc12 (stereo not drawn),63% (active),11% (inactive),3% (inactive),91% (active),inactive,inactive,inactive,inactive
CC(=O)Oc1cc(OCc2ccccc2)c(OC(C)=O)c(OCc2ccccc2)c1,78% (active),11% (inactive),1% (inactive),94% (active),inactive,inactive,inactive,inactive
CCN(CCCN1CCCCC1)c1cc(C)nc(Nc2ccc(C)cc2C)n1,35% (inactive),33% (inactive),6% (inactive),91% (active),inactive,inactive,inactive,inactive
COc1cc2nc(NCCN3CCOCC3)n3nc(-c4ccccc4)nc3c2cc1OC,98% (active),15% (inactive),-3% (inactive),96% (active),inactive,inactive,inactive,inactive
O=C(NC1CCC(N2CCN(c3cccc4[nH]ccc34)CC2)CC1)c1cc2cccnc2[nH]1 (stereo not drawn),85% (active),9% (inactive),-2% (inactive),99% (active),inactive,inactive,inactive,inactive
N#Cc1ccc2c(c1)CCN(CCC1CCC(NC(=O)/C=C/c3ccc4ccccc4c3)CC1)CC2 (stereo not drawn),12% (inactive),20% (inactive),4% (inactive),97% (active),inactive,inactive,inactive,inactive
O=S(=O)(Nc1ccc(CCN2CCC(N3CCCCC3)CC2)cc1)c1ccc(Cl)cc1,18% (inactive),23% (inactive),-1% (inactive),101% (active),inactive,inactive,inactive,inactive
O=C(Cc1cccc2ccccc12)NC1CCN(c2ccnc3cc(Cl)ccc23)C1 (stereo not drawn),97% (active),13% (inactive),-2% (inactive),82% (active),inactive,inactive,inactive,inactive
FC(F)(F)c1ccc(-c2ccc(CNC3CCN(CCN4CCOCC4)CC3)cc2)cc1,74% (active),44% (inactive),0% (inactive),103% (active),inactive,inactive,inactive,inactive
CC1CCN(c2nc(C(=O)NCCc3ccc(Cl)c(Cl)c3)c(C(C)C)s2)CC1,38% (inactive),-3% (inactive),3% (inactive),88% (active),inactive,inactive,inactive,inactive
CS(=O)(=O)c1ccccc1CNC(=O)c1cccc(-c2ccc(-c3nc4ccc(C(F)(F)F)cc4[nH]3)cc2)c1,7% (inactive),86% (active),3% (inactive),95% (active),inactive,inactive,inactive,inactive
CCN(CC)CCN(Cc1ccc(-c2ccc(C(F)(F)F)cc2)cc1)C(=O)Cn1c(CCc2cccc(F)c2F)nc(=O)c2cccnc21,89% (active),75% (active),2% (inactive),101% (active),inactive,inactive,inactive,inactive
CN(CCCCCN1CCC(NC(=O)Nc2ccc(C(F)(F)F)cc2)C1)C(=O)/C=C/c1ccc(Cl)c(Cl)c1 (stereo not drawn),11% (inactive),28% (inactive),-3% (inactive),101% (active),inactive,inactive,inactive,inactive
O=[N+]([O-])c1cccc(NC(=S)N2CCCN(Cc3ccc(Cl)cc3Cl)CC2)c1,50% (active),3% (inactive),4% (inactive),94% (active),inactive,inactive,inactive,inactive
CC(=O)Oc1cc(C)ccc1C1CCN(CCCCNC(=O)c2ccc(NC(=O)c3ccc(Cl)cc3)cc2)CC1,57% (active),12% (inactive),-5% (inactive),100% (active),inactive,inactive,inactive,inactive
Cc1cc(OCCCN=C(N)c2ccc3ccccc3c2)c(C(C)C)cc1Cl,10% (inactive),89% (active),2% (inactive),95% (active),inactive,inactive,inactive,inactive

Compound,growth inhibition [1],inhibition [2],inhibition [3],growth inhibition [4],outcome [5],outcome [6],outcome [7],outcome [8]
CN(C)CCOc1cc(NC(=O)Nc2ccc3c(c2)CCCC3=O)ccc1I,31% (inactive),29% (inactive),-5% (inactive),94% (active),inactive,inactive,inactive,inactive
Cn1cccc1CCNCc1ccc(-c2cccc(-c3nc4ccccc4[nH]3)c2)cc1,66% (active),1% (inactive),3% (inactive),88% (active),inactive,inactive,inactive,inactive
CC1(C)N=C(N)N=C(N)N1OCCCOc1cccc(C(=O)O)c1,96% (active),73% (active),-6% (inactive),94% (active),inactive,inactive,inactive,inactive
Cc1c2c(nn1-c1ccccc1)C(c1ccccc1)N(c1ccccc1)C2=O (stereo not drawn),96% (active),42% (inactive),1% (inactive),92% (active),inactive,inactive,inactive,inactive
Cc1cc(N)c2cc(NC(=O)c3ccc4ccccc4c3)ccc2n1,99% (active),33% (inactive),1% (inactive),101% (active),inactive,inactive,inactive,inactive
CCOC(=O)c1ccc(N2CCN(CCCNC(=O)/C(=C/C=C/c3cc4cc(Cl)c(Cl)cc4[nH]3)OC)CC2)cc1,72% (active),39% (inactive),4% (inactive),93% (active),inactive,inactive,inactive,inactive
Nc1nc(Nc2cccc(Cl)c2)ncc1C(=O)NCc1ccncc1,29% (inactive),3% (inactive),-5% (inactive),98% (active),inactive,inactive,inactive,inactive
O=C(/C=C/c1ccc2ccccc2c1)NCC1(c2ccc(-c3ccccc3)cc2)CCOCC1,34% (inactive),9% (inactive),0% (inactive),95% (active),inactive,inactive,inactive,inactive
CCCCN(CCCC)CCNC(=O)c1cccc(NC(=O)N2CCc3cc(SC)c(C(F)(F)F)cc32)c1,32% (inactive),15% (inactive),-1% (inactive),96% (active),inactive,inactive,inactive,inactive
COc1ccc(CCNCc2cc3c(C(C)(C)C)nn(-c4ccc(Cl)cc4)c3[nH]c2=O)cc1OC,99% (active),13% (inactive),5% (inactive),100% (active),inactive,inactive,inactive,inactive
c1cc(C2=N[C@H]3CCCC[C@@H]3N2)ccc1OCCCOc1ccc(C2=N[C@@H]3CCCC[C@H]3N2)cc1,64% (active),-7% (inactive),-3% (inactive),99% (active),inactive,inactive,inactive,inactive
CO/C(=C\C=C\c1cc2cc(Cl)c(Cl)cc2[nH]1)C(=O)NCCCNCCN(C)c1ccccc1,55% (active),33% (inactive),2% (inactive),100% (active),inactive,inactive,inactive,inactive
COc1ccc2nc(N3CCNCC3)nc(NCCCc3ccccc3)c2c1,43% (inactive),31% (inactive),-3% (inactive),100% (active),inactive,inactive,inactive,inactive
Cc1cc(N[C@@H](Cc2ccccc2)C(=O)NCc2cccs2)nc(NCC2CCCCC2)n1,92% (active),-5% (inactive),0% (inactive),100% (active),inactive,inactive,inactive,inactive
CCOc1ccc(C(=O)Nc2cc(Cl)ccc2O)cc1Cl,84% (active),11% (inactive),0% (inactive),83% (active),inactive,inactive,inactive,inactive
COc1ccc2nccc([C@@H](O)CN3CCC(NCc4cc5ccccc5s4)CC3)c2c1,53% (active),8% (inactive),3% (inactive),97% (active),inactive,inactive,inactive,inactive
O=C(Nc1ccc(-c2oc(C(=O)NCCc3cccc(Cl)c3)cc2-c2ccncc2)cc1)Nc1cccc(Cl)c1,84% (active),13% (inactive),-1% (inactive),99% (active),inactive,inactive,inactive,inactive
COc1cc(-n2cnc3cc(-c4ccc(Cl)cc4)sc3c2=O)ccc1OCCN1CCC(c2cccc(NC(C)=O)c2)CC1,80% (active),61% (active),-4% (inactive),99% (active),inactive,inactive,inactive,inactive
